Laboratory results from PubChem BioAssay AID434931 (National Center for Advancing Translational Sciences (NCATS), 2010).
Results filed as inconclusive are left out. Calls of active or inactive are those of the source. Calls follow the shape of the dose curve; as a rule, active = well fitted inhibition curve with a large enough effect; inconclusive = small, poorly fitted or top-dose-only effect, or another doubt; inactive = no such curve, though single readings can be large or run the other way.

These molecules were tested against Neuropeptide S receptor (Homo sapiens) (UniProt Q6W5P4) (assay: Confirmation Concentration-Response Assay for Antagonists of the Neuropeptide S Receptor: Robust Characterization of Calcium Signal Transduction). Details: CHO-NPSR cells, NPS-induced calcium fluorescence (FDSS).
Sequence of Neuropeptide S receptor (Homo sapiens) (Q6W5P4 whole entry, looked up): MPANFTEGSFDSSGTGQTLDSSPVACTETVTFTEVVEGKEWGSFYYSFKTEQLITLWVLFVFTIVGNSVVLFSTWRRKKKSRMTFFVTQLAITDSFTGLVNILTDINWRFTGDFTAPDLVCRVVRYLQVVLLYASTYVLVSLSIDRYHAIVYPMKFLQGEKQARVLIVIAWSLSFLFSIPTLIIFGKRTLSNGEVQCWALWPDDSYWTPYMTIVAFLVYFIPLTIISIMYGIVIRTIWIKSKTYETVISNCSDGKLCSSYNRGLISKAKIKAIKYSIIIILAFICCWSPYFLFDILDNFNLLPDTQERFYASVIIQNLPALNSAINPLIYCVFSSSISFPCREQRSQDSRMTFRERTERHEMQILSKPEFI
From the text: NIH Chemical Genomics Center [NCGC] NIH Molecular Libraries Probe Production centers Network [MLPCN] MLPCN Grant: X01-DA026210-01 Assay Submitter (PI): Heilig, Markus Alexander NCGC Assay Overview: Neuropeptide S receptor (NPSR), previously known as GPR154, is a recently de-orphanized G protein coupled receptor. Its endogenous ligand is the 20 amino acids peptide Neuropeptide S (NPS). […] NPS and its receptor are found in various tissues. Specifically they are highly expressed in brain areas that have been implicated in modulation of arousal, stress and anxiety. Central administration of NPS in mice produces an unusual profile of activity by inducing wakefulness and arousal, while at the same time suppressing anxiety. Therefore, NPSR may represent a novel drug target for the treatment of sleep and anxiety disorders. To identify NPSR antagonists, we developed a cell-based assay with transfected NPS receptor. NPS can stimulate the production of cAMP as well as release intracellular calcium in Chinese hamster ovary cells stably expressing NPS receptor. This change in intracellular calcium can be detected using a calcium indicator dye on a calcium imaging plate reader system (FDSS). This particular assay uses a high density of sampling across concentration-response space to establish more confidence estimates of potency.
NCGC Assay Protocol Summary: A Chinese hamster ovary (CHO) cell line stably expressing the NPS receptor (CHO-NPSR) was obtained from Dr. Heilig lab at NIAAA and maintained in F-12 Kaighn's media (Invitrogen, Carlsbad, CA, 21127) supplemented with 10 % FBS, 100 units/ml penicillin, 100 ug/ml streptomycin and 250 ug/ml geneticin at 37C, 5% CO2 in a humidified atmosphere. Before the assay, aliquots of cells were frozen and stored at -135C. The assay was performed on a FDSS-7000 kinetic plate reader in 1536-well format. For both agonist (1-220s) and antagonist (221-400s) phases, the maximums of kinetic fluorescence responses were converted separately into text files using the instrument's software data export utility. Data for agonist response were normalized to the controls for basal activity (DMSO only) and 100% activation (NPS). […] AC50 values were determined from concentration-response data modeled with the standard Hill equation. NPS 1536-well FDSS assay protocol: (1) Frozen CHO-NPSR cells were thaw, washed once with fresh media and resuspended in F-12 Kaighn's media supplemented with 10 % FBS, 100 units/ml penicillin and 100 ug/ml streptomycin. Cells were plated at 3 ul/well (1200 cells) to black, clear-bottom, tissue-culture treated 1536-well plates, and then cultured at 37C, 5 % CO2 for 16 to 30 hours. (2) Add 3 ul of calcium dye (from High Performance PBX Calcium Assay Kit, BD Biosciences). The calcium dye was prepared according to the manufactory's instruction. (3) Incubation at 37C, 5 % CO2 for 60 to 120 min. (4) Load plates to FDSS-7000. The following steps were performed on FDSS-7000. (5) Record fluorescent background (Ex 480 nm, Em 520-560 nm) for 10 s. (6) Add 23 nl/well of compound in DMSO solution. The final titration for each compound was between 0.6 nM and 46 uM. Record agonist response for 210 s. (7) Add 2 ul of stimulation reagent (1X HBSS buffer, 0.1% BSA, 60 nM NPS). Record antagonist response for 140 s. Keywords: MLSMR, MLPCN, NIH Roadmap, qHTS, NCGC, NPS, Neuropeptide S Antagonists

Structure (SMILES)	Potency
Cc1c(P(=S)(c2ccccc2)c2ccccc2)[n+]2ccccc2n1Cc1ccccc1	31.8 nM (active)
Cc1c(P(=S)(c2ccccc2)c2ccccc2)[n+]2ccccc2n1CCc1ccccc1	71.2 nM (active)
Cc1c(P(=S)(c2ccccc2)c2ccccc2)c2ccccc2n1C	2830 nM (active)
S=P(c1ccccc1)(c1ccccc1)c1cnc2ccccn12	4000 nM (active)
Cc1c(P(=S)(c2ccccc2)c2ccccc2)[n+]2ccccc2n1CCCc1ccccc1	2 nM (active)
C[n+]1cc(P(=S)(c2ccccc2)c2ccccc2)n2ccccc21	2520 nM (active)
Cc1c(P(=S)(c2ccccc2)c2ccccc2)[n+]2ccccc2n1CCCCc1ccccc1	1.1 nM (active)
Cc1c(P(=S)(c2ccccc2)c2ccccc2)[n+]2ccccc2n1CCCCCc1ccccc1	12.7 nM (active)
Cc1c(P(=S)(c2ccccc2)c2ccccc2)[n+]2ccccc2n1C	50.4 nM (active)
Cc1c(P(=S)(c2ccccc2)c2ccccc2)[n+]2ccccc2n1C/C=C/c1ccccc1	0.938 nM (active)
Cc1nc2ccccn2c1P(=S)(c1ccccc1)c1ccccc1	1000 nM (active)
